Source: PubChem BioAssay (NCI)
The panel holds about 83,000 compounds, 20% with a hit somewhere; the sample as a whole holds those more often.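 Cell lines were cultured in 96-well plates, exposed to a single compound concentration, and assessed for percent growth 48 hours later.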 Active and inactive are the calls of the source. Rule for the calls: active = growth percent below 10; inactive = the rest.

Experiments:
Assay in all cases: NCI-60 one-dose screen, 48 h (100 = growth as untreated, 0 = no growth, -100 = all killed)
Conditions in all cases: 10 µM
[1] = system: SK-MEL-2 melanoma
[2] = system: SN12C renal
[3] = system: UO-31 renal
[4] = system: TK-10 renal
[5] = system: ACHN renal
[6] = system: CAKI-1 renal
[7] = system: A498 renal
[8] = system: CCRF-CEM leukemia
[9] = system: MOLT-4 leukemia
[10] = system: RPMI-8226 leukemia
[11] = system: OVCAR-8 ovarian
[12] = system: OVCAR-5 ovarian
[13] = system: OVCAR-4 ovarian
[14] = system: SK-OV-3 ovarian
[15] = system: IGROV1 ovarian
[16] = system: OVCAR-3 ovarian
[17] = system: HS 578T breast
[18] = system: NCI/ADR-RES ovarian
[19] = system: SR leukemia

Measured: growth

FC(F)(F)c1ccc(-c2ncc(-c3ccc(C(F)(F)F)cc3)c(NCc3cc(C(F)(F)F)cc(C(F)(F)F)c3)n2)cc1
inactive: [1] 69.9% | [2] 34.2% | [3] 37.1% | [4] 86.9% | [5] 27.4% | [6] 37.5% | [7] 54.1% | [8] 46.7% | [9] 59.3% | [10] 53% | [11] 44.5% | [12] 79.4% | [13] 81.3% | [14] 82.4% | [15] 65.6% | [16] 31.9% | [17] 71.9% | [18] 68.5%

CCCCCCCCCCCCCCCCCBr
inactive: [1] 108% | [2] 98.9% | [3] 91.4% | [4] 108% | [5] 102% | [6] 97.2% | [7] 64.1% | [8] 94.4% | [9] 96% | [19] 92.7% | [10] 102% | [11] 106% | [12] 100% | [13] 111% | [14] 100% | [15] 103% | [17] 91.9% | [18] 104%

COc1nc2c(c(=O)[nH]1)C(c1ccc(Oc3ccnc4cc(Cl)ccc34)c(OC)c1)C=C(c1cc(OC)c(OC)c(OC)c1)N2 (centres undefined)
inactive: [1] 82.6% | [2] 90.7% | [3] 74.5% | [4] 103% | [5] 102% | [6] 94.1% | [7] 81.9% | [8] 87.4% | [9] 78% | [19] 74.1% | [10] 94.5% | [11] 97.4% | [12] 92.6% | [13] 106% | [15] 107% | [16] 108% | [17] 98.3% | [18] 101%

Cc1cc(C)c2c(Nc3ncnc4c3sc3nc(C)cc(C)c34)n[nH]c2n1
inactive: [1] 114% | [2] 99.3% | [3] 90.9% | [4] 104% | [5] 93.6% | [6] 101% | [7] 92.3% | [8] 95.3% | [9] 94.1% | [19] 94% | [10] 98.9% | [11] 97.8% | [12] 95.2% | [13] 86.3% | [14] 106% | [15] 120% | [17] 105% | [18] 100%

O=C(OCc1ncc(-c2ccc(C(F)(F)F)cc2)c(NC2CCCCCC2)n1)c1c(F)c(F)c(F)c(F)c1F
active: [10] -6.54%
inactive: [1] 54.6% | [2] 54.1% | [3] 28.3% | [4] 63.2% | [5] 27.8% | [6] 89.6% | [7] 102% | [8] 15.7% | [9] 79.1% | [11] 44.1% | [12] 88.3% | [13] 49.4% | [14] 91.8% | [15] 63.7% | [16] 29.8% | [17] 65.3% | [18] 96.3%

O=C(Nc1ccc(Oc2ccc(Nc3nc4ccccc4s3)cc2)cc1)Nc1ccc(Cl)c(Cl)c1
active: [9] 9.65% | [19] 8.33%
inactive: [1] 50.7% | [2] 24.9% | [3] 25.8% | [4] 54.1% | [5] 20.3% | [6] 37.6% | [7] 33.4% | [8] 24.5% | [10] 22.2% | [11] 32.6% | [12] 70.5% | [13] 24.9% | [15] 39.4% | [16] 22.8% | [17] 61.9% | [18] 25.3%

CCNC(=S)NN
inactive: [1] 128% | [2] 81.7% | [3] 68.4% | [4] 130% | [5] 96.4% | [6] 90.1% | [7] 91.2% | [8] 46.2% | [9] 73.3% | [19] 61.6% | [10] 75.9% | [12] 69.3% | [13] 82.2% | [14] 104% | [15] 12.8% | [16] 106% | [17] 100% | [18] 83.8%

O=[N+]([O-])c1ccc(-c2nc(Cl)c3c(n2)CCCC3)o1
active: [6] -15.6%
inactive: [1] 102% | [2] 42.5% | [3] 97.8% | [4] 118% | [5] 97.4% | [7] 84.3% | [8] 86.8% | [9] 92.8% | [10] 85.3% | [11] 85% | [12] 103% | [13] 89.6% | [14] 108% | [15] 89.3% | [16] 108% | [17] 86.8%

CCCOCC(O)CNCCN (centres undefined)
inactive: [1] 116% | [2] 92.8% | [3] 87.8% | [4] 102% | [5] 95.4% | [6] 92.5% | [7] 89% | [8] 97.6% | [9] 115% | [19] 99.2% | [10] 101% | [11] 102% | [12] 100% | [13] 102% | [15] 116% | [16] 121% | [17] 112% | [18] 123%

COc1ccccc1S(=O)(=O)Nc1ccc2c(c1)CN(C)C(=O)N2
active: [7] -2.92% | [10] 4.25%
inactive: [1] 47.6% | [2] 53.2% | [3] 10.2% | [4] 17.3% | [5] 34.7% | [6] 21.2% | [8] 48.9% | [9] 38.4% | [19] 36% | [12] 74.5% | [13] 43.1% | [14] 49.1% | [15] 24% | [16] 32.2% | [17] 33.7% | [18] 68.9%

CCN1CCN(c2ccc(Nc3ncnc4c3nnn4CCc3cc(OC)cc(OC)c3)cc2)CC1
inactive: [1] 110% | [2] 93.7% | [3] 81.3% | [4] 114% | [5] 106% | [6] 102% | [7] 65.6% | [8] 86.4% | [9] 88.9% | [10] 91.1% | [11] 87.5% | [12] 86.7% | [13] 86.7% | [14] 101% | [15] 111% | [16] 99.2% | [17] 88.2% | [18] 92.3%

Clc1ccc(-c2nc(-c3cccs3)cn3ccnc23)cc1
inactive: [1] 70.6% | [2] 85.3% | [3] 45.9% | [4] 60.7% | [5] 91.2% | [6] 59% | [7] 90.5% | [8] 65.3% | [9] 62.4% | [19] 59.5% | [10] 64.7% | [11] 81% | [12] 108% | [13] 64.6% | [15] 60.9% | [16] 72.6% | [17] 87% | [18] 55.5%

COc1cc(-c2nc3ccccc3[nH]2)ccc1OCc1nnc(-c2ccc(Br)cc2)o1
active: [19] -25.7%
inactive: [1] 105% | [2] 85.8% | [3] 79.5% | [4] 130% | [5] 98.6% | [6] 95.5% | [7] 79.6% | [8] 67.9% | [9] 63.8% | [10] 51.5% | [12] 109% | [13] 85.1% | [14] 108% | [15] 87.4% | [16] 110% | [18] 92.5%

Fc1ccc(Nc2ccnc(N3CCN(c4ccnc5cc(Cl)ccc45)CC3)n2)cc1
active: [3] 7.09%
inactive: [1] 60.3% | [2] 49% | [4] 30.5% | [5] 38.7% | [6] 41.9% | [7] 22.7% | [8] 40.1% | [9] 13% | [19] 31% | [10] 23.9% | [12] 55.9% | [13] 33.1% | [14] 56% | [15] 43.7% | [16] 44.1% | [17] 61.4% | [18] 44.1%

FC(F)(F)c1ccc(-c2cnc(Cl)nc2NCc2cc(C(F)(F)F)cc(C(F)(F)F)c2)cc1
active: [1] -21.6% | [3] -9.98% | [5] 2.83% | [6] 1.18% | [7] -4.04% | [10] 0.828% | [16] 3.89%
inactive: [2] 12.4% | [4] 21.8% | [8] 18.8% | [9] 21.1% | [11] 15.6% | [12] 35.2% | [13] 19.5% | [14] 43.4% | [15] 45.5% | [17] 26.8% | [18] 12.5%

Cc1ccc2nc(-c3ccc(OCC(=O)N=Nc4c(O)[nH]c5ccccc45)cc3)[nH]c2c1
active: [8] 9.27% | [19] -17.5%
inactive: [1] 104% | [2] 57.3% | [3] 96.1% | [4] 103% | [5] 95.6% | [6] 93.4% | [7] 93.2% | [9] 39.6% | [10] 25.7% | [12] 104% | [13] 11.6% | [14] 99.5% | [15] 85.8% | [16] 26.5% | [17] 91.5% | [18] 89.9%

Nc1nc2c(ncn2C2OC3COP(=O)(O)OC4C(COP(=O)(O)OC2C3O)OC(n2cnc3c(N)ncnc32)C4O)c(=O)[nH]1 (centres undefined)
active: [7] 5.1%
inactive: [1] 115% | [2] 106% | [3] 104% | [4] 112% | [5] 105% | [6] 100% | [8] 97.8% | [9] 92.8% | [19] 57.8% | [10] 99.4% | [11] 102% | [12] 103% | [13] 105% | [15] 109% | [16] 107% | [17] 105% | [18] 102%
